# Results from the supplement of paper PMC8728848.
# This excerpt belongs to a sample that is enriched for the strongest signals.
# B1: GNAT (Pseudomonas aeruginosa), Q9HV14 (protein)
# chain: MQLSHRPAETGDLETVAGFPQDRDELFYCYPKAIWPFSVAQLAAAIAERRGSTVAVHDGQVLGFANFYQWQHGDFCALGNMMVAPAARGLGVARYLIGVMENLAREQYKARLMKISCFNANAAGLLLYTQLGYQPRAIAERHDPDGRRVALIQMDKPLEP
# Assays:
# Assay in all cases: glycan array binding signal (z-score within array); higher = stronger binding
# Settings in all cases: glycan notation: IUPAC condensed, linker removed
# [1] = molecular target: Fuc(a1-2)Gal(b1-3)[Fuc(a1-4)]GlcNAc(b1-2)Man(a1-3)[Fuc(a1-2)Gal(b1-3)[Fuc(a1-4)]GlcNAc(b1-2)Man(a1-6)]Man(b1-4)GlcNAc(b1-4)GlcNAc
# Summary of the method: (§1)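 Negative Z-scores can be read as non-binding. The Z-score is calculated within each array and then averaged across arrays of one protein sequence at different concentrations or buffers and across linkers. Arrays, 3228 in all, were curated from the Consortium for Functional Glycomics database and kept only where the protein sequence was available.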
# [2] = molecular target: Fuc(a1-2)Gal(b1-3)[Fuc(a1-4)]GlcNAc(b1-3)[Fuc(a1-3)[Gal(b1-4)]GlcNAc(b1-6)]Gal(b1-4)Glc
# Summary of the method: as §1
# [3] = molecular target: Fuc(a1-2)Gal(b1-4)[Fuc(a1-3)]GlcNAc(b1-3)Gal(b1-4)[Fuc(a1-3)]GlcNAc(b1-3)Gal(b1-4)[Fuc(a1-3)]GlcNAc
# Summary of the method: as §1
# [4] = molecular target: Fuc(a1-2)Gal(b1-4)[Fuc(a1-3)]GlcNAc(b1-3)GalNAc
# Summary of the method: as §1
# [5] = molecular target: Fuc(a1-2)Gal6S(b1-4)Glc
# Summary of the method: as §1
# [6] = molecular target: Fuc(a1-2)[Gal(a1-4)]Gal(b1-4)GlcNAc
# Summary of the method: as §1
# [7] = molecular target: Fuc(a1-2)[GalNAc(a1-3)]Gal(b1-3)GalNAc(a1-3)[Fuc(a1-2)]Gal(b1-4)GlcNAc
# Summary of the method: as §1
# [8] = molecular target: Fuc(a1-2)[GalNAc(a1-3)]Gal(b1-3)GlcNAc(b1-3)GalNAc
# Summary of the method: as §1
# [9] = molecular target: Fuc(a1-2)[GalNAc(a1-3)]Gal(b1-4)[Fuc(a1-3)]GlcNAc(b1-3)GalNAc
# Summary of the method: as §1
# [10] = molecular target: Fuc(a1-3)[Gal(b1-4)]GlcNAc(b1-6)GalNAc
# Summary of the method: as §1
# [11] = molecular target: Gal(a1-3)Gal(b1-3)GlcNAc(b1-2)Man(a1-3)[Gal(a1-3)Gal(b1-3)GlcNAc(b1-2)Man(a1-6)]Man(b1-4)GlcNAc(b1-4)GlcNAc
# Summary of the method: as §1
# [12] = molecular target: Gal(a1-3)Gal(b1-4)[Fuc(a1-3)]GlcNAc(b1-2)Man(a1-3)[Gal(a1-3)Gal(b1-4)[Fuc(a1-3)]GlcNAc(b1-2)Man(a1-6)]Man(b1-4)GlcNAc(b1-4)GlcNAc
# Summary of the method: as §1
# [13] = molecular target: Gal(b1-3)GlcNAc(b1-3)Gal(b1-3)GlcNAc
# Summary of the method: as §1
# [14] = molecular target: Gal(b1-3)[Fuc(a1-4)]GlcNAc(b1-3)Gal(b1-4)[Fuc(a1-3)]GlcNAc
# Summary of the method: as §1
# [15] = molecular target: Gal(b1-3)[Neu5Ac(a2-6)]GalNAc
# Summary of the method: as §1
# [16] = molecular target: Gal(b1-4)GalNAc(a1-3)[Fuc(a1-2)]Gal(b1-4)GlcNAc
# Summary of the method: as §1
# [17] = molecular target: Gal(b1-4)GlcNAc(b1-2)[Gal(b1-4)GlcNAc(b1-6)]Man(a1-6)[Gal(b1-4)GlcNAc(b1-2)Man(a1-3)]Man(b1-4)GlcNAc(b1-4)GlcNAc
# Summary of the method: as §1
# [18] = molecular target: Gal(b1-4)GlcNAc(b1-2)[Gal(b1-4)GlcNAc(b1-6)]Man(a1-6)[GlcNAc(b1-4)][Gal(b1-4)GlcNAc(b1-2)Man(a1-3)]Man(b1-4)GlcNAc(b1-4)GlcNAc
# Summary of the method: as §1
# [19] = molecular target: Gal(b1-4)GlcNAc(b1-3)Gal(b1-4)[Fuc(a1-3)GlcNAc(b1-6)]Gal(b1-4)Glc
# Summary of the method: as §1
# [20] = molecular target: Gal(b1-4)GlcNAc(b1-3)[Gal(b1-4)GlcNAc(b1-6)]Gal(b1-4)GlcNAc
# Summary of the method: as §1
# [21] = molecular target: Gal3S(b1-4)GlcNAc6S
# Summary of the method: as §1
# [22] = molecular target: Gal3S(b1-4)[Fuc(a1-3)]Glc
# Summary of the method: as §1
# [23] = molecular target: Gal3S(b1-4)[Fuc(a1-3)]Glc6S
# Summary of the method: as §1
# [24] = molecular target: Gal3S4S(b1-4)GlcNAc
# Summary of the method: as §1
# [25] = molecular target: Gal3S6S(b1-4)GlcNAc6S
# Summary of the method: as §1
# [26] = molecular target: GalNAc(b1-3)Gal(a1-4)Gal(b1-4)GlcNAc
# Summary of the method: as §1
# [27] = molecular target: Glc(a1-6)Glc(a1-6)Glc
# Summary of the method: as §1
# [28] = molecular target: GlcNAc(a1-4)Gal(b1-4)GlcNAc(b1-3)Gal(b1-4)[Fuc(a1-3)]GlcNAc(b1-3)Gal(b1-4)[Fuc(a1-3)]GlcNAc
# Summary of the method: as §1
# [29] = molecular target: GlcNAc(b1-2)[GlcNAc(b1-4)]Man(a1-3)[GlcNAc(b1-4)][GlcNAc(b1-2)Man(a1-6)]Man(b1-4)GlcNAc(b1-4)GlcNAc
# Summary of the method: as §1
# [30] = molecular target: GlcNAc(b1-2)[GlcNAc(b1-6)]Man(a1-6)[GlcNAc(b1-2)Man(a1-3)]Man(b1-4)GlcNAc(b1-4)GlcNAc
# Summary of the method: as §1
binder,measurement,setting,value
B1,glycan array binding signal (z-score),[1],2.54
same,glycan array binding signal (z-score),[2],-0.247
same,glycan array binding signal (z-score),[3],-0.411
same,glycan array binding signal (z-score),[4],4.04
same,glycan array binding signal (z-score),[5],-0.374
same,glycan array binding signal (z-score),[6],-0.398
same,glycan array binding signal (z-score),[7],-0.345
same,glycan array binding signal (z-score),[8],5.4
same,glycan array binding signal (z-score),[9],4.86
same,glycan array binding signal (z-score),[10],5.07
same,glycan array binding signal (z-score),[11],2.69
same,glycan array binding signal (z-score),[12],4.4
same,glycan array binding signal (z-score),[13],0.929
same,glycan array binding signal (z-score),[14],-0.315
same,glycan array binding signal (z-score),[15],0.421
same,glycan array binding signal (z-score),[16],-0.14
same,glycan array binding signal (z-score),[17],1.21
same,glycan array binding signal (z-score),[18],-0.222
same,glycan array binding signal (z-score),[19],0.293
same,glycan array binding signal (z-score),[20],-0.269
same,glycan array binding signal (z-score),[21],-0.322
same,glycan array binding signal (z-score),[22],-0.301
same,glycan array binding signal (z-score),[23],6.54
same,glycan array binding signal (z-score),[24],-0.461
same,glycan array binding signal (z-score),[25],-0.379
same,glycan array binding signal (z-score),[26],-0.284
same,glycan array binding signal (z-score),[27],-0.33
same,glycan array binding signal (z-score),[28],3.72
same,glycan array binding signal (z-score),[29],-0.318
same,glycan array binding signal (z-score),[30],-0.257
